Where “and” joins values, the source holds several entries; their conditions need not be identical. Identical values can stand only once. The whole screen tested about 5,500 compounds, of which about 2,000 (36%) were called active. Another 18% or so got no clear call; they are omitted. Rule as the data show it: active = normalized growth mostly below about 0.91 (no sharp cut-off); inconclusive = no clear call, values can overlap the other calls; inactive = mostly above about 0.92. This is one part of the list.
Test: chemical genetic growth profiling, strain panel (AID 1159580);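 also: tested at 20 µM; growth read once vehicle control cultures reached saturation at 30 °C; 1 = growth at the plate median or of vehicle wells; lower values mean less growth of the strain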
Details: S. cerevisiae deletion strains, growth OD

Measured: normalized growth

CC1(C)CC2C1CC[C@]1(CBr)CCC3C(CC(=O)O)C(=O)O[C@@]32C1 (stereo partly specified)
inactive: locus YAL021C, strain ccr4, active compounds read low 0.992 | locus YAL026C, strain drs2, active compounds read low 1.02 | locus YAL030W, strain snc1, active compounds read low 1.01 | locus YBL061C, strain skt5, active compounds read low 1.01 | locus YBR009C, strain hhf1, active compounds read low 1.03 | locus YBR021W, strain FUR4, active compounds read low 1.01 | locus YBR023C, strain chs3, active compounds read low 1.01 | locus YBR171W, strain sec66, active compounds read low 1.01 | locus YBR229C, strain ROT2, active compounds read low 0.958 | locus YBR231C, strain swc5, active compounds read low 1.01 | locus YBR279W, strain paf1, active compounds read low 1.01 | locus YCL011C, strain gbp2, active compounds read low 1.01 | locus YCL016C, strain dcc1, active compounds read low 1.01 | locus YCL029C, strain bik1, active compounds read low 0.985 | locus YCL061C, strain MRC1, active compounds read low 1.01 | locus YCL069W, strain vba3, active compounds read low 1.01 | locus YCR088W, strain abp1, active compounds read low 1.01 | locus YDL005C, strain med2, active compounds read low 1 | locus YDL035C, strain GPR1, active compounds read low 0.984 | locus YDL040C, strain nat1, active compounds read low 1.01 | locus YDL074C, strain BRE1, active compounds read low 1 | locus YDL101C, strain DUN1, active compounds read low 1 | locus YDL134C, strain PPH21, active compounds read low 1.05 | locus YDL185W, strain tfp1, active compounds read low 0.971 | locus YDL192W, strain arf1, active compounds read low 0.976 | locus YDR001C, strain nth1, active compounds read low 1.01 | locus YDR069C, strain doa4, active compounds read low 1.02 | locus YDR101C, strain arx1, active compounds read low 0.98 | locus YDR137W, strain rgp1, active compounds read low 0.997 | locus YDR150W, strain NUM1, active compounds read low 1 | locus YDR159W, strain sac3, active compounds read low 1.03 | locus YDR162C, strain NBP2, active compounds read low 0.976 | locus YDR195W, strain ref2 1 | locus YDR297W, strain sur2, active compounds read low 1.01 | locus YDR318W, strain mcm21, active compounds read low 0.989 | locus YDR334W, strain swr1, active compounds read low 1.01 | locus YDR335W, strain msn5, active compounds read low 1.02 | locus YDR388W, active compounds read low 1 | locus YDR392W, strain spt3, active compounds read low 0.968 | locus YDR502C, strain sam2, active compounds read low 1.03 | locus YEL003W, strain gim4, active compounds read low 1.02 | locus YEL037C, strain rad23, active compounds read low 1.01 | locus YEL061C, strain CIN8 (second series), active compounds read low 1.01 | locus YEL061C, strain CIN8, active compounds read low 0.978 | locus YER015W, strain faa2, active compounds read low 1 | locus YER016W, strain bim1, active compounds read low 1.02 | locus YER110C, active compounds read low 0.984 | locus YER111C, strain swi4, active compounds read low 1.01 | locus YER155C, strain BEM2 (second series), active compounds read low 1.04 | locus YER155C, strain BEM2, active compounds read low 0.986 | locus YER167W, strain BCK2, active compounds read low 0.993 | locus YFR010W, strain ubp6, active compounds read low 1.01 | locus YGL078C, strain dbp3, active compounds read low 1.04 | locus YGL086W, strain mad1, active compounds read low 1 | locus YGL167C, strain pmr1, active compounds read low 1.01 | locus YGL173C, strain kem1, active compounds read low 1.01 | locus YGL227W, strain vid30, active compounds read low 1.02 | locus YGL240W, strain doc1, active compounds read low 1.03 | locus YGL248W, strain PDE1, active compounds read low 1.03 | locus YGL253W, strain hxk2, active compounds read low 1.01 | locus YGR135W, strain pre9, active compounds read low 1.09 | locus YGR229C, strain SMI1, active compounds read low 0.965 | locus YGR252W, strain gcn5, active compounds read low 1.08 | locus YHR013C, strain ard1, active compounds read low 1.01 | locus YHR027C, strain rpn1, active compounds read low 1.01 | locus YHR030C, strain SLT2, active compounds read low 0.983 | locus YHR079C, strain IRE1 (second series), active compounds read low 0.994 | locus YHR079C, strain IRE1, active compounds read low 1.02 | locus YHR094C, strain hxt1, active compounds read low 0.979 | locus YHR129C, strain ARP1, active compounds read low 0.995 | locus YHR142W, strain chs7, active compounds read low 0.998 | locus YHR200W, strain rpn10, active compounds read low 1 | locus YIL066C, strain RNR3, active compounds read low 0.98 | locus YIL073C, strain SPO22, active compounds read low 1.07 | locus YIL125W, strain kgd1, active compounds read low 0.984 | locus YIR030C, strain dcg1, active compounds read low 0.992 | locus YJL092W, strain hpr5, active compounds read low 1.01 | locus YJL095W, strain BCK1 (second series), active compounds read low 1.02 | locus YJL095W, strain BCK1, active compounds read low 1.07 and 0.997 | locus YJL115W, strain asf1, active compounds read low 1.02 | locus YJL129C, strain trk1, active compounds read low 0.997 | locus YJL134W, strain LCB3, active compounds read low 0.993 | locus YJL154C, strain vps35, active compounds read low 1 | locus YJL164C, strain tpk1, active compounds read low 1.03 | locus YJL166W, strain qcr8, active compounds read low 1 | locus YJL168C, strain set2, active compounds read low 1 | locus YJL187C, strain SWE1 (second series), active compounds read low 1.02 | locus YJL187C, strain SWE1, active compounds read low 1.02 | locus YJR066W, strain TOR1, active compounds read low 0.922 | locus YJR075W, strain HOC1, active compounds read low 1.02 | locus YKL009W, strain mrt4, active compounds read low 0.976 | locus YKL068W, active compounds read low 0.989 | locus YKL085W, strain MDH1 (second series), active compounds read low 0.995 | locus YKL085W, strain MDH1, active compounds read low 0.995 | locus YKL160W, strain elf1, active compounds read low 0.99 | locus YKL190W, strain CNB1, active compounds read low 0.994 | locus YKR001C, strain vps1, active compounds read low 0.993 | locus YKR026C, strain gcn3, active compounds read low 0.996 | locus YKR091W, strain srl3, active compounds read low 1.01 | locus YLL001W, strain dnm1, active compounds read low 1.03 | locus YLL026W, active compounds read low 1.02 | locus YLL041C, strain sdh2, active compounds read low 1.01 | locus YLR027C, strain aat2, active compounds read low 1.01 | locus YLR039C, strain RIC1, active compounds read low 1.07 | locus YLR058C, strain SHM2, active compounds read low 0.996 | locus YLR102C, strain apc9, active compounds read low 0.995 | locus YLR113W, strain HOG1, active compounds read low 1.03 | locus YLR221C, strain rsa3, active compounds read low 1.01 | locus YLR258W, strain gsy2, active compounds read low 1.03 | locus YLR262C, strain YPT6 (second series), active compounds read low 0.976 | locus YLR268W, strain sec22, active compounds read low 0.96 | locus YLR320W, strain mms22, active compounds read low 1.02 | locus YLR330W, strain CHS5, active compounds read low 0.992 | locus YLR342W, strain FKS1, active compounds read low 1.01 | locus YLR357W, strain rsc2, active compounds read low 1.04 | locus YLR370C, strain arc18, active compounds read low 1.01 | locus YLR371W, strain rom2, active compounds read low 1.01 | locus YLR384C, strain iki3, active compounds read low 1.01 | locus YLR418C, strain cdc73, active compounds read low 1.04 | locus YML016C, strain PPZ1, active compounds read low 0.997 | locus YML032C, strain rad52, active compounds read low 0.992 | locus YML120C, strain ndi1, active compounds read low 1.02 | locus YML124C, strain tub3, active compounds read low 0.992 | locus YMR058W, strain fet3, active compounds read low 1.02 | locus YMR078C, strain ctf18, active compounds read low 0.998 | locus YMR125W, strain sto1, active compounds read low 1 | locus YMR129W, active compounds read low 1.01 | locus YMR205C, strain PFK2, active compounds read low 1.02 | locus YMR223W, strain ubp8, active compounds read low 1.02 | locus YMR231W, strain pep5, active compounds read low 1 | locus YMR307W, strain GAS1, active compounds read low 1.06 | locus YNL067W, strain RPL9B, active compounds read low 1.03 | locus YNL071W, strain lat1, active compounds read low 1.01 | locus YNL128W, strain TEP1, active compounds read low 0.984 | locus YNL153C, strain GIM3, active compounds read low 1.03 | locus YNL183C, strain NPR1, active compounds read low 0.924 | locus YNL209W, strain ssb2, active compounds read low 1.01 | locus YNL233W, strain BNI4, active compounds read low 1.06 | locus YNL248C, strain rpa49, active compounds read low 1.01 | locus YNL250W, strain rad50, active compounds read low 0.973 | locus YNL271C, strain bni1, active compounds read low 0.987 | locus YNL298W, strain CLA4, active compounds read low 1 | locus YNL307C, strain MCK1, active compounds read low 1.04 | locus YNL322C, strain KRE1 (second series), active compounds read low 1.01 | locus YNL322C, strain KRE1, active compounds read low 0.988 | locus YNR049C, strain mso1, active compounds read low 1.02 | locus YNR052C, strain pop2, active compounds read low 1.04 | locus YOL006C, strain TOP1, active compounds read low 1.06 | locus YOL012C, strain htz1 1 | locus YOL147C, strain pex11, active compounds read low 0.99 | locus YOR001W, strain rrp6, active compounds read low 1.01 | locus YOR061W, strain CKA2, active compounds read low 0.972 | locus YOR069W, strain VPS5, active compounds read low 1.01 | locus YOR070C, strain gyp1, active compounds read low 1.03 | locus YOR080W, strain dia2, active compounds read low 1 | locus YOR083W, strain WHI5, active compounds read low 0.986 | locus YOR106W, strain vam3, active compounds read low 1.01 | locus YOR136W, strain idh2, active compounds read low 0.994 | locus YOR144C, strain elg1, active compounds read low 0.988 | locus YOR184W, strain ser1, active compounds read low 0.957 | locus YOR231W, strain MKK1, active compounds read low 1.01 | locus YOR265W, strain rbl2, active compounds read low 1.01 | locus YOR270C, strain vph1, active compounds read low 0.999 | locus YOR290C, strain snf2, active compounds read low 0.99 | locus YOR316C, strain cot1, active compounds read low 1 | locus YPL051W, strain arl3, active compounds read low 1 | locus YPL078C, strain atp4, active compounds read low 1.01 | locus YPL106C, strain sse1, active compounds read low 1.02 | locus YPL240C, strain hsp82, active compounds read low 1.01 | locus YPL241C, strain CIN2, active compounds read low 0.999 | locus YPL256C, strain CLN2, active compounds read low 0.972 | locus YPR119W, strain clb2, active compounds read low 0.993 | locus YPR141C, strain kar3, active compounds read low 0.991 | locus YPR163C, strain tif3, active compounds read low 0.994 | locus YPR167C, strain met16, active compounds read low 0.999 | strain wtn01, active compounds read low 0.984

Source: PubChem BioAssay AID1159580 (chemical genetic matrix, 2015)
